Reference: PubChem BioAssay AID504773 (Broad Institute, 2011)
Results with a measured potency or affinity are listed apart. Calls of active or inactive are those of the source.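 The calls were made as follows: active = polarization signal falls with dose and the fitted half-maximal concentration is at or below ten times the sample's top valid dose; inconclusive = flat curve at 30 to 70% inhibition, or poor fit; inactive = signal rises, flat within 30%, or potency beyond limit.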

biological target: Golgi-associated PDZ and coiled-coil motif-containing protein (Homo sapiens) (UniProt Q9HD26); assay: potency against CAL PDZ-peptide interaction – biochemical, fluorescence polarization, Cerulean-tagged CAL PDZ, cherry-picks, dose response (AID 504773); conditions: CAL PDZ-peptide binding, 1 h; series mostly up to 50 µM; activity change, negative = inhibition: at the top concentration;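 also: 0% = DMSO neutral wells and -100% = excess unlabeled competitor peptide wells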

Activity change, negative = inhibition, inactive:
CC(C)Oc1ccc(C(=O)Nc2ccc(S(=O)(=O)N3CCN(C)CC3)cc2)cc1 28.6%, O=c1c2cc3c(cc2[nH]c(=S)n1CCN1CCOCC1)OCO3 13.2%, O=C(COc1ccccc1)N1CCCCCCC1 -8.91%, O=C(c1cccc(Oc2c(Cl)cccc2[N+](=O)[O-])c1)N1CCOCC1 6.74%, O=C(c1ccccc1)C(CCc1ccccn1)CCc1ccccn1 -15.5%, Cc1cc(/C=C2\SC(=O)N(C)C2=O)c(C)n1-c1ccc(O)cc1 7.87%, CCC(=O)Nc1ccc(S(=O)(=O)NCc2ccco2)cc1 -9.94%, C/C(=N/N1CCN(c2ccccn2)CC1)c1ccc([N+](=O)[O-])cc1 2.05%, COc1cc(Br)c(C(=O)c2nccc3cc(OC)c(OC)cc23)cc1OC -27.4%, CN(CC1CCCO1)S(=O)(=O)c1ccc(C(=O)Nc2ccc([N+](=O)[O-])cc2)cc1 (centres undefined) 22.9%, CC1CCCC(C)N1/N=C/c1ccc(N(C)C)cc1 (centres undefined) -16.6%, CC12CCC(C(=O)N(CCCN3CCN(Cc4ccccc4)CC3)C1=O)C2(C)C (centres undefined) -37.3%, O=C(NCC(=O)N1CCC(N2CCCCC2)CC1)C1CCCCC1 7.41%, COc1ccc(C(=O)Nc2nccs2)cc1 19.6%, COC(=O)C1CCN(C(=O)/C(C)=C\c2ccccc2)CC1 -13.2%, CC(C)OCCCNC(=O)C1CC(=O)N(CCc2ccc(F)cc2)C1 (centres undefined) -11.6%, CCCC(=O)OCC(=O)Nc1ccccc1C#N 2.59%, N=c1c(S(=O)(=O)c2ccc(Cl)cc2)cc2c(=O)n3ccccc3nc2n1C1CCCCC1 19.1%, Cc1ccnc(SCC(=O)N2CCC(C(N)=O)CC2)n1 -6.75%
